SMILES strings stand for the structures. Compounds without any hit were thinned out: in the full panel of roughly 83,000, 20% have a hit.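 A percent growth of 40 corresponds to 60% growth inhibition; 0 means no net growth; -100 means all cells died. Active threshold: below 10.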 Calls of active or inactive are those of the source.

The assay concerns M14 melanoma. Description: NCI-60 one-dose screen, 48 h (100 = growth as untreated, 0 = no growth, -100 = all killed). The settings on record: 10 µM unless noted. The procedure:
Growth inhibition of the M14 human tumor cell line is measured as a screen for anti-cancer activity. Cells are grown in 96 well plates and exposed to the test compound for 48 hours. Compounds are tested at a single concentration, which is 10^-5 M for most compounds. The reported endpoint is percent growth (GI% or GIPRCNT), where numbers from 0 - 100% represent growth inhibition, and numbers from -100% - 0 represent cell death. For example, a value of 40 represents 60% growth inhibition. A value of 0 means no net growth occurred over the course of the experiment. A value of -40 indicates 40% of cells at the beginning of the experiment died by the end of the experiment. A value of -100 means all cells are dead at the end of the experiment.
NCI-60 Human Tumor Cell Lines Screen was performed using the standard one-dose NCI protocol, which is described in more detail at https://dtp.cancer.gov/discovery_development/nci-60/default.htm.
Compounds with GIPRCNT values below 10 were considered active. Activity score was based on GIPRCNT using the following formula: […]
Score is 0 for GIPRCNT values of 100 or above, 50 for GIPRCNT values of 0, and 100 for GIPRCNT values of -100.
As to `COc1ccc(CN2c3ccccc3Oc3ccccc32)cc1F`, the growth is 33.6% (inactive).
In the case of `COc1ccc(C(=O)COc2ccc(/C=C3\Oc4ccc(OC)cc4C3=O)cc2)cc1`, the growth is 110% (inactive).
As for `O=C1c2ccccc2C(=O)c2c(N=Nc3[nH]c(=S)[nH]c3O)cccc21`, the figure is -15.8% (active).
In the case of `COc1cc(C2CC(=O)c3ccccc3N2)cc(OC)c1OC` (stereo not given), the growth was 103% (inactive).
For `CN(C)[C@@H]1C(=O)C(C(=O)NCc2nc3[nH]cnc(=S)c3[nH]2)=C(O)[C@@]2(O)C(=O)C3=C(O)c4c(O)cccc4[C@@](C)(O)[C@H]3C[C@@H]12`, the growth was 9.8% (active).
As for `CCCOc1cc2ccccc2cc1C(=O)Nc1nc(NC)c2c(ccc3nccc32)[nH]1`, the growth is -75.7% (active).
Consider `O=C(O)c1c(=O)cccc2ssc12`, for which the growth was 3.29% (active).
In the case of `COc1cc2c(cc1-c1c(C)noc1C)ncc1nc(-c3ccccn3)n([C@H](C)COC(F)F)c12`, the growth was 49.5% (inactive).
On to `Cn1cccc1-c1nc2c3c(ccc2[nH]1)C(=O)c1ccccc1C3=O`, for which the growth is 99.7% (inactive).
With `COc1ccccc1NS(=O)(=O)c1ccc2oc(SC(C)C)nc2c1`, the growth was 110% (inactive).
As for `CC(=O)Oc1ccc(Cl)cc1CN(C(C)=O)C1CCCCC1`, the figure is 109% (inactive); as for `c1csc(C2=NN3C(C2)c2ccccc2OC3c2ccncc2)c1` (stereo not given), 105% (inactive).
As for `CCCCCCCCCCCCC[N+](C)(C)Cc1ccccc1`, the figure is -66.6% (active); as for `NC(=NC1C2CC3CC(C2)CC1C3)Nc1ccc(I)cc1` (stereo not given), 2.98% (active).
`C#CC(F)(F)[C@]1(O)CC[C@H]2[C@@H]3CCC4=CC(=O)CCC4=C3[C@@H](c3ccc(C(C)=O)cc3)C[C@@]21C`: the growth was 96.6% (inactive).
For the molecule `O=c1ccccc(-c2ccc(-c3ccco3)cc2)c1O`, the growth was -2.99% (active).
As for `Cc1cc(N2CCCC2)nc(NC2CCCC(Nc3ccnc4cc(Cl)ccc34)C2)n1` (stereo not given), the figure is -83.6% (active); as for `C=CC(=O)Nc1cccc(-c2nc(SC)nc(Nc3ccccc3OC)c2C#N)c1`, 50.4% (inactive).
As for `O=C1NC(=S)N[C@H]1CC(=O)n1cnc2ccccc21`, the figure is 96.8% (inactive); as for `Cc1nc2ccccc2n1C(=O)C[C@@H]1NC(=S)NC1=O`, 89.3% (inactive).
Consider `O=[N+]([O-])c1ccc2c(c1)Cc1cc(F)ccc1-2`, for which the growth was 110% (inactive).
As for `O=C(N=Nc1c(O)[nH]c2ccc(Br)cc12)c1cc(-c2ccccc2)on1`, the figure is 104% (inactive); as for `O=C1c2cccc3cccc(c23)C(=O)N1CCCCN1CCN(CCCCOc2ccc(-c3nc4ccc(N5CCOCC5)cc4[nH]3)cc2)CC1`, 98.4% (inactive).
As for `COC(=O)[C@@H]1CCCN1C(=O)[C@@H]1CCCN1C(=O)[C@H](Cc1ccccc1)NC(=S)Nc1cc(C(F)(F)F)cc(C(F)(F)F)c1`, the figure is 89.3% (inactive); as for `O=S(=O)(Nc1ccc(NS(=O)(=O)c2ccccc2)c(Cl)c1)c1ccccc1`, 101% (inactive).
As for `Cc1ccc(NC(=O)C2CCC(CN3CCN(C)CC3)CC2)cc1Nc1nccc(-c2cccnc2)n1` (stereo not given), the figure is 98.8% (inactive).
With `Cn1ncc2c(=O)nc3c(-c4ccccc4)n[nH]n3c21`, the growth is 104% (inactive).
Consider `CCCSc1ccc2nc(NC(=O)OC)[nH]c2c1`, for which the growth is 0.47% (active).
As for `OCCN1CCN(c2nc(Nc3ccc(-c4nc5ccccc5[nH]4)cc3)c3cn[nH]c3n2)CC1`, the figure is -78.3% (active); as for `CC[C@@H](C(=O)[C@@H](C)[C@@H](O)[C@H](C)[C@@H]1O[C@@H]([C@@H](CC)C(=O)O)CC[C@@H]1C)[C@H]1OC2(C=C[C@@H](O)[C@]3(CC[C@@](C)([C@H]4CC[C@](O)(CC)[C@H](C)O4)O3)O2)[C@H](C)C[C@@H]1C` (stereo not given in full), -86.7% (active).
As for `O=C(Oc1cccnc1)c1ccsc1Nc1ccnc(C(F)(F)F)c1`, the figure is 81.6% (inactive); as for `Cc1ccc2oc(=O)cc(C3c4ccc([nH]4)C(c4cc(=O)oc5ccc(C)cc45)c4ccc([nH]4)C(c4cc(=O)oc5ccc(C)cc45)c4ccc([nH]4)C(c4cc(=O)oc5ccc(C)cc45)c4ccc3[nH]4)c2c1` (stereo not given), -71.9% (active).
For `O=C(COc1cccc(/C=C2\COc3ccc(Cl)cc3C2=O)c1)c1ccc(Cl)cc1`, the growth is 82.4% (inactive).
On to `COc1ccc(-c2cc(=O)c3c(OC)c4ccoc4cc3o2)cc1`, for which the growth is 115% (inactive).
As for `COc1cc(-c2nc3ccccc3[nH]2)ccc1OCc1nnc(-c2ccc(CC(C)C)cc2)o1`, the figure is 98.3% (inactive); as for `COc1cc2nc(N3CCCC3)nc(NCC3CCCCC3)c2cc1OC`, -79.3% (active).
As for `Cc1cc(N2CCN(c3ccnc4cc(Cl)ccc34)CC2)nc(NC2CCCCC2)n1`, the figure is -45.1% (active); as for `O=C(CN1C(=O)/C(=C/c2ccc(Cl)cc2)SC1=S)NCCCN1CCOCC1`, 113% (inactive); as for `C=C(C)[C@@H]1CC[C@]2(C(=O)OC)CC[C@]3(C)[C@H](CC[C@@H]4[C@@]5(C)C/C(=C/c6ccc(OC)cc6)C(=O)C(C)(C)[C@@H]5CC[C@]43C)[C@@H]12`, 91% (inactive).
In the case of `Cc1cc(C)nc(SC2=C(Nc3cccc(Cl)c3)C(=O)N(Cc3ccccc3)C2=O)n1`, the growth was 74.8% [30 µM] (inactive).

These data come from PubChem BioAssay (NCI).
